# GPR151 activ: activators of human GPR151; Q8TDV0; PathHunter beta-arrestin GPR151 cells, luminescence; activation, % at 11.2 µM; 650,000 tested, 1% active; in the data active means activation above about 4.9%;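 further: 0% = median of compound wells and 100% = cells with positive control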
# FBW7 act: human FBW7 E3 ligase activation, primary screen. Q969H0. AlphaScreen FBW7–phospho-cyclin E peptide binding, activator screen. normalized activity (activation), % at 26.1 µM. 650,000 tested, 0.13% active. AID 1259310; in the data active means normalized activity above about 1.9%;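 further: purified mutant Fbw7 with reduced substrate affinity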
# Target sequence (Q969H0 whole entry, looked up): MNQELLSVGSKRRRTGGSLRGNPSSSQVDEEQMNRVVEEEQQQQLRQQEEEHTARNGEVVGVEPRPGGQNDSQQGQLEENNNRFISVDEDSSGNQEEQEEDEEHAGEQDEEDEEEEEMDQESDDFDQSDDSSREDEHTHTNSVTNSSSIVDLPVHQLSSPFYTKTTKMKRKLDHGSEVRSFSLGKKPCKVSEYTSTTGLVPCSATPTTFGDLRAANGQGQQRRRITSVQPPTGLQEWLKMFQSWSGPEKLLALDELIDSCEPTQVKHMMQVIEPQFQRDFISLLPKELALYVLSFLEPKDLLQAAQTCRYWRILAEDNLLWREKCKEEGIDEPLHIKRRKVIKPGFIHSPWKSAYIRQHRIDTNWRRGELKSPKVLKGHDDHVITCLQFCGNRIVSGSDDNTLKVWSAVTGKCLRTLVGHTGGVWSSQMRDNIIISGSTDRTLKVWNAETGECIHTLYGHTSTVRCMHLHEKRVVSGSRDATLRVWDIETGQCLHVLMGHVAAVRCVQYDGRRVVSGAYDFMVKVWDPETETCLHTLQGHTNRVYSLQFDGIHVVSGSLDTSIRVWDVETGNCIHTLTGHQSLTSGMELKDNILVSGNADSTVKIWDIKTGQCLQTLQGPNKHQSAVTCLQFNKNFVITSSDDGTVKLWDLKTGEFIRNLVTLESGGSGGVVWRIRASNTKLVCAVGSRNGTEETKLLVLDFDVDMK
# MITF primary: blocks human microphthalmia-associated transcription factor; AID 1259374; inhibition, % at 2.6 µM; 650,000 tested, 0.91% active; O75030; AlphaScreen MITF homodimerization, bead proximity signal; in the data active means inhibition above about 50%;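 further: 0% = vehicle wells with protein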
# TEAD-YAP block: TEAD-YAP interaction inhibition | 640,000 tested, 1.4% active | HEK-TIYL cells, TEAD-Gal4/YAP UAS-luciferase luminescence | inhibition, % at 9.12 µM | AID 1259422; in the data active means inhibition above about 32%;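 further: 0% = median of test compound wells and 100% = reference inhibitor wells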
# GPR151 confirm: human GPR151 activation, confirmation screen. shares compounds with GPR151 activ. GPR151 PathHunter beta-arrestin cells, luminescence, 90 min; % of EA-reagent control over plate median. activation, % at 11.2 µM. 6,700 tested, under 10 active. AID 1508609;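 active means mean percent activation across replicates above the confirmation screen cutoff of 4.91%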
# GPR119 ag: activates human GPR119 in a GPR151 counter-screen. shares compounds with GPR151 activ. GPR119 PathHunter beta-arrestin cells, luminescence, 90 min; 0 = compound-well median, 100 = enzyme-acceptor control. activation, % at 11.2 µM. 6,700 tested, 0.3% active;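 active means mean percent activation in the counterscreen above 29.09%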;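 further: counterscreen on off-target GPR119 to flag nonselective hits from the GPR151 activator screen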
# The depositor's hits bear a star; . = not tested or not shown; ! = a repeat was not active. Most compounds without a hit are left out; they make up all but 3.4% or so of the library.
SMILES,GPR151 activ,FBW7 act,MITF primary,TEAD-YAP block,GPR151 confirm,GPR119 ag
COc1ccccc1NC(C)C(=O)N/N=C/c1cccc(OC)c1O (stereo unspecified),0,0,21,16,.,.
NC(=O)c1cccc(N)c1,6.2*!,0,-7,-9,0,1
O=C(c1cc(C2CC2)[nH]n1)N1CCn2cc(C(F)(F)F)nc2C1,0,0,18,2,.,.
CCNc1nc(OC)nc(Oc2ccc(C(=O)OCC)cc2)n1,-1,1,11,4,.,.
COC(=O)CN1C(=O)COc2cc(S(=O)(=O)N3CCCCCC3)ccc21,5.8*,0,7,2,-1,-15
CCN(CC)c1ccc(/C=N/N2C(=O)c3ccccc3C2=O)c(O)c1,8.3*,0,-72,4,0,2
COC(=O)c1ccc2c(=O)n(Cc3ccc(C(=O)NC4CCCC4)cc3)c(=S)[nH]c2c1,0,0,-12,-4,.,.
COc1ccccc1C(=O)Nc1ccnn1C1CCN(Cc2cccc(F)c2)CC1,6.6*,0,-10,14,0,-6
CC(C)N(CCNC1CCS(=O)(=O)C1)C(C)C (stereo unspecified),8.4*,0,6,-3,0,9
CC(C)(C)c1ccc(/C=N/Nc2ccc(S(N)(=O)=O)cc2[N+](=O)[O-])cc1,5.0*,0,4,3,1,-13
CCN(CC)c1ccc(/C=N/NC(=O)COc2ccccc2)c(O)c1,8.1*,0,6,3,1,12
COc1cc(OC)c(C(=O)OCC#N)cc1OC,5.7*,0,1,6,0,4
COc1ccc(NC(=O)c2c(O)c3c([nH]c2=O)CCCC3)cc1,2,1,7,-3,.,.
COc1ccc(C(C)=O)cc1CSc1nc2ccsc2c(=O)n1-c1ccccc1,1,0,1,8,.,.
COc1ccc(NCc2ccc(OC)c(OC)c2OC)cc1Cl,7.9*,0,17,-31,1,15
O=C1NC(=S)NC(=O)C1=Cc1ccc(-c2ccc(N3CCCCC3)c([N+](=O)[O-])c2)o1,12*,0,34,-51,0,0
O=C(NCc1ccc(F)cc1)C(=O)Nc1cccc(Cl)c1,5.1*,0,-3,-6,3,0
NC(=O)C1CCN(C(=O)CSCc2c(Cl)cccc2Cl)CC1,6.1*,0,-11,2,0,-3
c1ccc(Cc2nnc3sc(-c4ccco4)nn23)cc1,4,0,1,-16,.,.
Cc1ccc(N2C(=O)C3C(C2=O)C2(c4ccccc4)C(=O)C3(c3ccccc3)C(c3ccccc3)=C2c2ccccc2)cc1Cl (stereo unspecified),-1,0,-2,-1,.,.
COc1ccccc1Cc1noc(/C=C/c2ccc(C)cc2)n1,0,0,-17,-10,.,.
Cc1cc(C(=O)COC(=O)c2cccc(NS(C)(=O)=O)c2)c(C)n1-c1ccccc1,-1,0,8,25,.,.
c1ccc(-n2ncc3c(Nc4cccc5ccccc45)ncnc32)cc1,5.7*,0,16,-2,-1,-8
Cc1ccc(CSc2nc3ccsc3c(=O)n2Cc2ccc(C)cc2)cc1,-1,0,14,5,.,.
Cc1ccc(-c2csc3nc4c5ccccc5c(NCCOCCO)nn4c(=O)c23)cc1,8.4*,1,7,0,1,2
SMILES,GPR151 activ,FBW7 act,MITF primary,TEAD-YAP block,GPR151 confirm,GPR119 ag
CCOc1ccc2[nH]c(=O)c(CN(Cc3ccc(OC)cc3)C(=O)N(C)C)cc2c1,8.3*,0,1,4,0,15
CCOc1ccc(CCNS(=O)(=O)c2c(C)n[nH]c2C)cc1OCC,5.6*,0,5,6,0,8
Cc1nnc(NC(=O)CN2CCC(O)(c3ccc(F)cc3)CC2)s1,6.8*,0,-2,2,0,6
Cc1nn(C)c(C)c1-c1cc(NCc2ccccc2)nc(N)n1,0,0,8,1,.,.
Cc1ccnc(NC(c2ccc(O)cc2)c2ccc3cccnc3c2O)c1 (stereo unspecified),0,-1,27,-5,.,.
COc1ccc(F)cc1S(=O)(=O)N1CCN(CC(=O)c2ccco2)CC1,-1,0,48,-11,.,.
CC(=O)N1CCOc2cc(S(=O)(=O)N3CCCC(C)C3)c(Cl)cc21 (stereo unspecified),-1,0,3,12,.,.
Cc1ccn2c(C(=O)Nc3ccc(Cl)cc3)c(C)nc2c1,5.5*,0,15,-7,1,3
COc1ccc2c(CN3C(=O)C(=O)N(C4CCCC4)C3=O)cc(=O)oc2c1,10*,0,3,-19,1,6
COC(=O)CCC(=O)Nc1ccccc1NC(=O)CCC(=O)OC,5.0*,0,5,0,0,10
Cc1cnc(-c2c(C)nn(C)c2C)nc1NCCc1ccc(O)cc1,5.7*,0,1,-1,1,5
N#CC1=C(N)Oc2c(ccc3cccnc23)C1c1ccccc1Cl (stereo unspecified),-2,-1,3,17,.,.
Cc1cc(Nc2ccc3c(c2)OCO3)nc(Nc2nc3ccccc3n2C)n1,7.4*,0,-10,0,0,-1
O=C(NCCCCc1ccccc1)c1cc([N+](=O)[O-])cc([N+](=O)[O-])c1,11*,0,17,8,1,11
COc1ccc(NC(=O)CC(C)S(=O)(=O)c2ccc3c(c2)OCC(=O)N3)cc1OC (stereo unspecified),9.6*,0,-15,-1,-1,-6
COc1ccc(OC)c(C(=O)COC(=O)c2cc(C)oc2C)c1,13*,0,-3,-8,1,11
COc1cc([N+](=O)[O-])ccc1NC(=O)CSc1n[nH]c(COc2ccc(Cl)cc2)n1,-1,0,14,5,.,.
Nc1ccc2oc(-c3cc(Cl)ccc3Cl)nc2c1,-1,1,20,22,.,.
Cc1ccc(CNC(=O)c2csnn2)cc1,13*,0,7,-3,1,7
Nc1c(C(=O)NCc2ccc3c(c2)OCO3)nnn1-c1ccccc1,0,0,9,-14,.,.
CCOC(=O)c1c(NC(=O)COc2ccc(C)cc2)sc2c1CCCC2,5.1*,0,-7,-6,0,14
COC(=O)Cc1c(C)c2cc(Cl)c(OCC(=O)N(C)C)cc2oc1=O,2,0,22,1,.,.
CCOC(=O)C(=CNc1cc(C)nn1-c1ccccc1)C(=O)OCC,6.6*,0,0,0,-1,-10
Cc1cccc(-c2nnc(C3CCN(S(=O)(=O)Cc4ccccc4)CC3)o2)c1,0,0,-3,-20,.,.
O=C(CCCn1c(=S)[nH]c2ccc(Br)cc2c1=O)NC1CCCC1,-2,0,-13,-10,.,.
CCCN(CCC)CCNS(=O)(=O)c1ccc2c(c1)oc(=O)n2C,7.6*,0,6,-5,0,8
Cc1onc(-c2ccccc2)c1C(=O)N1CCN(c2ccc([N+](=O)[O-])cc2Cl)CC1,-1,0,2,3,.,.
CCOc1ccc(C2=NN3C(C2)c2cc(Cl)ccc2OC3c2cccc(OC)c2OC)cc1 (stereo unspecified),-1,0,-5,-10,.,.

# Assay outcomes from PubChem BioAssay.
